The values below come from PubChem BioAssay (EPA / NIEHS).

Calls of active or inactive are those of the source. The calls were made as follows, unless noted: active = hit-call score of the fitted dose curve at least 0.9, where 1 is the maximum; inactive = score below 0.9.

By AC50 is commonly meant the midpoint of the concentration-response curve, whichever way the signal moves.

Read-out in one assay: X-box binding protein 1 (XBP1), XBP1 (gene 7494)
Description: LTEA_HepaRG_XBP1: Life Technologies and Expression Analysis (LTEA) Assay for X-box binding protein 1 (XBP1) using HepaRG (AID 2283540). The settings on record: mRNA level, 48 h; actives raise or lower the signal. The essentials: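 XBP1 transcript by qRT-PCR (housekeeping-normalized: ACTB, GAPDH, POLR2A) after 48 h chemical treatment of HepaRG cells, 8-point half-log series topping at 100 uM, vehicle 0.5% DMSO. Gain and loss of signal fitted relative to DMSO.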
Take `CCCCN1C(=O)[C@@H]([C@H](O)C2CCCCC2)NC(=O)C12CCN(Cc1ccc(Oc3ccc(C(=O)O)cc3)cc1)CC2`: the AC50 was 3.25 µM (active).
As for `OCC(CO)(CO)CO`, the call was inactive.
As to `c1ccc(C(O[C@@H]2CCCN(CCc3ccc4c(c3)OCO4)C2)c2ccccc2)cc1`, the compound was called inactive.
In the case of `Cn1c(=O)c2[nH]cnc2n(C)c1=O`, the result was inactive.
As for `CC(C)c1nnc2ccc(-c3ocnc3-c3cc(F)ccc3F)cn12`, the AC50 was 39 µM (active).
Turning to `O=C(O)c1cccc(C[C@@H]2COc3ccc(OCc4nc5cc(F)ccc5s4)cc3[C@@H]2O)c1`, the compound was classed as inactive.
For the compound `CCCCCCCC/C=C\CCCCCCCC(=O)OC[C@@H](O)[C@H]1OC[C@H](O)[C@H]1O`, the outcome was inactive.
For `O=S1(=O)CCCO1`, the call was inactive.
As to `C[C@]12C=CC(=O)C=C1CC[C@H]1[C@@H]3C[C@@H](O)[C@](O)(C(=O)CO)[C@@]3(C)C[C@H](O)[C@@]12F`, the result was inactive.
Take `CCCCC(CC)C(=O)OCCOCCOCCOC(=O)C(CC)CCCC` (stereo not drawn): the outcome was inactive.
For `C=CN1CCCC1=O`, the result was inactive.
Turning to `CC(=O)c1ccccc1`, the result was inactive.
Still for that read-out and setting: next, `OC(Cn1cncn1)(Cn1cncn1)c1ccc(F)cc1F`: “inactive”.
On the same count and under the same terms, then `CCCCOC(=O)c1ccccc1`, with “inactive”.
In the case of `c1ccc2cc3ccccc3cc2c1`, the compound was called inactive.
Same read-out and setting: then `CCCCCCCCN(C)C`, with “inactive”.
As for `CCn1nc(C)c2c1C(=O)NCC(c1ccc(O)cc1)=N2`, the result was inactive.
On the same count and under the same terms, then `CCc1cccc(CC)c1N`, with “inactive”; and `CCN(CC)C(=S)SSC(=S)N(CC)CC`, with “inactive”; and `CCCCCCCCCCCCCCO`, with “inactive”.
As for `CCCc1ccccc1`, the result was inactive.
`CCc1ccc(O)c(C(C)(C)C)c1`: the call was inactive.
Turning to `O=C(O)c1ccc2c(c1)nc(C(=O)NC1CCN(C3CC3)CC1)n2Cc1cc(-c2ccc(Cl)s2)on1`, the result was inactive.
Regarding `NNC(=O)c1ccncc1`, the compound was called inactive.
Regarding `C=CCc1cc(S(=O)(=O)c2ccc(O)c(CC=C)c2)ccc1O`, the AC50 was 66.7 µM (active).
For the compound `CCCCCCCCCC`, the call was inactive.
As to `NC(=O)NN=Cc1ccc([N+](=O)[O-])o1`, the call was inactive.
As for `CC1(C)C(=O)N(Cl)C(=O)N1Cl`, the result was inactive.
On to `CCCCCCOC(=O)CC(CC(=O)OCCCCCC)(OC(=O)CCC)C(=O)OCCCCCC`, for which the outcome was inactive.
Take `CCCCCCCC1CCC(=O)O1` (stereo not drawn): the outcome was inactive.
With `c1ccc2ncccc2c1`, the outcome was inactive.
Still for that read-out and setting: next, `CCOC(N)=O`: “inactive”; `Cn1cc[nH]c1=S`: “inactive”; `CCCCCCCCCCCCCCCCOS(=O)(=O)O`: “inactive”.
As to `OCCOCCOCCO`, the compound was called inactive.
The same measure, in the same setting: next, `OC(CCl)CCl`: “inactive”; `O=C1CN(N=Cc2ccc([N+](=O)[O-])o2)C(=O)N1`: “inactive”.

Read-out in a further assay: not listed separately
Briefly: LTEA_HepaRG_LDH_cytotoxicity: Cytotoxicity Assessment in the Life Technologies and Expression Analysis (LTEA) Assay (AID 2283563; active = hit-call score of the fitted dose curve at least 0.9, where 1 is the maximum;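 as to AC50: LDH activity released into spent culture medium as a marker of cell death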).
Details: not given
The essentials:
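LDH release into culture medium read after 48 h chemical treatment of HepaRG cells. Duplicate wells, eight-point half-log series topping at 100 uM, 0.5% DMSO vehicle and baseline.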
As to `CCCCN1C(=O)[C@@H]([C@H](O)C2CCCCC2)NC(=O)C12CCN(Cc1ccc(Oc3ccc(C(=O)O)cc3)cc1)CC2`, the AC50 is 37.5 µM (active).
Regarding `OCC(CO)(CO)CO`, the compound was called inactive.
Turning to `c1ccc(C(O[C@@H]2CCCN(CCc3ccc4c(c3)OCO4)C2)c2ccccc2)cc1`, the AC50 was 74.7 µM (active).
For `Cn1c(=O)c2[nH]cnc2n(C)c1=O`, the compound was called inactive.
Regarding `CC(C)c1nnc2ccc(-c3ocnc3-c3cc(F)ccc3F)cn12`, the call was inactive.
Take `O=C(O)c1cccc(C[C@@H]2COc3ccc(OCc4nc5cc(F)ccc5s4)cc3[C@@H]2O)c1`: the AC50 was 75.6 µM (active).
Consider `CCCCCCCC/C=C\CCCCCCCC(=O)OC[C@@H](O)[C@H]1OC[C@H](O)[C@H]1O`, for which the compound was called inactive.
On the same count and under the same terms, next, `O=S1(=O)CCCO1`: “inactive”; `C[C@]12C=CC(=O)C=C1CC[C@H]1[C@@H]3C[C@@H](O)[C@](O)(C(=O)CO)[C@@]3(C)C[C@H](O)[C@@]12F`: “inactive”.
On to `CCCCC(CC)C(=O)OCCOCCOCCOC(=O)C(CC)CCCC` (stereo not drawn), for which the result was inactive.
Regarding `C=CN1CCCC1=O`, the result was inactive.
For the compound `CC(=O)c1ccccc1`, the outcome was inactive.
With `OC(Cn1cncn1)(Cn1cncn1)c1ccc(F)cc1F`, the compound was classed as inactive.
Turning to `CCCCOC(=O)c1ccccc1`, the compound was called inactive.
As to `c1ccc2cc3ccccc3cc2c1`, the compound was called inactive.
Still for that read-out and setting: then `CCCCCCCCN(C)C`, with “inactive”.
In the case of `CCn1nc(C)c2c1C(=O)NCC(c1ccc(O)cc1)=N2`, the compound was classed as inactive.
Same read-out and setting: next, `CCc1cccc(CC)c1N`: “inactive”; `CCN(CC)C(=S)SSC(=S)N(CC)CC`: “inactive”.
Turning to `CCCCCCCCCCCCCCO`, the compound was classed as inactive.
On to `CCCc1ccccc1`, for which the compound was called inactive.
`CCc1ccc(O)c(C(C)(C)C)c1`: the result was inactive.
Consider `O=C(O)c1ccc2c(c1)nc(C(=O)NC1CCN(C3CC3)CC1)n2Cc1cc(-c2ccc(Cl)s2)on1`, for which the compound was called inactive.
As for `NNC(=O)c1ccncc1`, the result was inactive.
In the case of `C=CCc1cc(S(=O)(=O)c2ccc(O)c(CC=C)c2)ccc1O`, the AC50 is 76.7 µM (active).
Turning to `CCCCCCCCCC`, the compound was called inactive.
In the case of `NC(=O)NN=Cc1ccc([N+](=O)[O-])o1`, the call was inactive.
As to `CC1(C)C(=O)N(Cl)C(=O)N1Cl`, the compound was classed as inactive.
Consider `CCCCCCOC(=O)CC(CC(=O)OCCCCCC)(OC(=O)CCC)C(=O)OCCCCCC`, for which the compound was called inactive.
Consider `c1ccc2ncccc2c1`, for which the call was inactive.
Take `CCOC(N)=O`: the call was inactive.
With `Cn1cc[nH]c1=S`, the compound was called inactive.
Take `CCCCCCCCCCCCCCCCOS(=O)(=O)O`: the compound was classed as inactive.
On the same count and under the same terms, then `OCCOCCOCCO`, with “inactive”.
Take `OC(CCl)CCl`: the result was inactive.
In the case of `O=C1CN(N=Cc2ccc([N+](=O)[O-])o2)C(=O)N1`, the compound was classed as inactive.
